Source: PubChem BioAssay
Compounds with a hit are over-represented: about 7% of the library has one in this group of screens.
D3 antag: qHTS of D3 Dopamine Receptor Antagonist: qHTS. D(3) dopamine receptor (Homo sapiens), P35462. D3R cells, DiscoveRx beta-arrestin luminescence, antagonist mode; active compounds read low. max response, negative = inhibition, %. 360,000 compounds, 2.5% hits. AID 652054, 2013; in the data active = max response below about -50%; inconclusive = no clear call, values can overlap the other calls; note: % is set by controls: 0 for no effect and ±100 for the full control effect
Target sequence (P35462 whole entry, looked up): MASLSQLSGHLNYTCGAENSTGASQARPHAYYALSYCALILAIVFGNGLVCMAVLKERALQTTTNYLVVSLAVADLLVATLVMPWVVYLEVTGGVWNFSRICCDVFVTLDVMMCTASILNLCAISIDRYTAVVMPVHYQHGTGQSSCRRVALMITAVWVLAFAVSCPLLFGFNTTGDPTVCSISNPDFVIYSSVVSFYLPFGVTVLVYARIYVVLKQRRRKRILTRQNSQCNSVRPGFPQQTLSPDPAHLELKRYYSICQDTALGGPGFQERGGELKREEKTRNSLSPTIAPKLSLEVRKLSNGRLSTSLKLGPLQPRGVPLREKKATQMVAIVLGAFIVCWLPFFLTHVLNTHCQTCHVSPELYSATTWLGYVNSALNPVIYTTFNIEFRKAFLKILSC
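Cells expressing the human receptor were seeded at 1500 cells/well, incubated overnight at 37 degrees C in 5% CO2, then exposed to library compounds with dopamine controls for 90 minutes at 37 degrees C before luminescent detection.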
IL-1B inflam inh: qHTS for Inhibitors of Inflammasome Signaling: IL-1-beta AlphaLISA Primary Screen; THP-1 LPS/ATP IL-1B secretion, AlphaLISA, 16 h; active compounds read low; activity change, % at 57.5 µM; 360,000 compounds, 4.7% hits; AID 743279, 2014; in the data active = activity change below about -50%; inconclusive = mostly about -30% to -49%; note: % is set by controls: 0 for no effect and ±100 for the full control effect
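THP-1 cells pretreated 1 hr with compounds (up to 57.5 uM final), then stimulated with LPS (250 ng/mL final) plus ATP (1.25 mM final); secreted IL-1B measured by AlphaLISA after 16 hr, decreased signal indicating inhibition.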
DRD3 agonist: qHTS of D3 Dopamine Receptor Agonist: qHTS; D3R DiscoveRx beta-arrestin cells, luminescence, 90 min; 410,000 compounds, 0.58% hits; AID 652048, 2013; D(3) dopamine receptor (Homo sapiens), P35462; max activation, %; in the data active = max activation above about 30%; note: 0% is about no effect
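Agonist mode: compounds and dopamine controls were applied to plated cells for 90 min at 37 degrees C after an overnight attachment at 1500 cells/well. Luminescent read-out followed 30 - 60 minutes at room temperature with DiscoveRx detection reagent.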
Integrin act MD: qHTS for Activators of Integrin-Mediated Alleviation for Muscular Dystrophy. alpha7betagal myoblasts, beta-gal FDG fluorescence, 48 h. Potency, µM (titrated, usually from 38.3 µM), without a hit: at the top dose activation, most hits filed as activators. 350,000 compounds, 0.064% hits. AID 624291, 2012;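 note: potency is the fitted concentration of half-maximal effect; 100% = response of the positive control SU9516; nearly all actives have a fitted effect of over 60% in size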
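alpha7betagal+/- myoblasts (passage 13, 250/well) treated 48 h at 37C with compounds at 1:260 dilution of DMSO stock. Lysed, then beta-galactosidase activity read as FDG fluorescence (ex 480/em 540) after 30 min, with pre-read for autofluorescence.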
ATXN2 expr inh: Primary qHTS for Inhibitors of ATXN expression. Potency, µM (highest dose often 57 µM), for the others: top-dose activity change, negative = inhibition, most hits filed as inhibitors. AID 1745845, 2022. 360,000 compounds, 0.72% hits. HEK-293 ATXN2-luciferase reporter, luminescence, 24 h; note: potency is the fitted concentration of half-maximal effect; % is set by controls: 0 for no effect and ±100 for the full control effect; nearly all actives have a fitted effect of over 55% in size
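qHTS (up to 57 uM final) was run with 24 h compound exposure of reporter cells at 37 °C. Each well was multiplexed: SteadyGlo luminescence measured ATXN2-luciferase expression after a fluorogenic Gly-Phe-AFC viability readout (25 uM final).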
S2 tox: Viability Counterscreen for Primary qHTS for Inhibitors of ATXN expression | S2 cells (HEK-293 line with an ATXN2-luciferase reporter) viability, CellTiter-Fluor protease fluorescence, 24 h | Potency, µM (highest dose often 56.7 µM), hits mostly cytotoxic | 400,000 compounds, 0.49% hits; note: potency is the fitted concentration of half-maximal effect; nearly all actives have a fitted effect of over 40% in size
The depositor's hits bear a star; i = inactive; ? = inconclusive; nt = not tested or not shown. Unless noted, calls come from the whole dose curve; as a rule, active = well fitted curve in the direction sought with a large enough effect; inconclusive = small, poorly fitted or top-dose-only effect, or another doubt; inactive = no such curve, though single readings can be large; an effect the other way counts as inactive or inconclusive.

SMILES	D3 antag	IL-1B inflam inh	DRD3 agonist	Integrin act MD	ATXN2 expr inh	S2 tox
O=c1ccc2cc(S(=O)(=O)Nc3ccc(F)cc3)ccc2o1	-3.9	19.2	-3.4	7.2%	-4.5%	i
COc1ccc(NC(C)C(=O)Nc2ccc(C#N)cc2)cc1Cl (stereo not drawn)	5.8	-3.9	-8.2	-5.6%	-23.5%	i
CCOC(=O)c1ccccc1NC(=O)CSc1ccc(-c2ccccn2)nn1	15.6	149.2	7.2	-6.8%	3.55µM*	?
CCCCOc1ccc(CN=C(N)N)cc1Cl	-5.1	-74.0*	-11.3	0.0%	nt	i
O=C(Nc1cc(S(=O)(=O)N2CCCC2)ccc1OCC(F)(F)F)c1ccc(F)cc1	5.8	0.0	-4.8	-16.7%	-8.6%	i
NS(=O)(=O)c1ccc(NC(=S)N2CCN(Cc3ccc(Cl)c(Cl)c3)CC2)cc1	-12.5	-72.3*	7.7	2.2%	-31.1%	i
Cc1cc(OC(C)C(=O)NCC(O)c2ccccc2)c2c(C)c(C)c(=O)oc2c1 (stereo not drawn)	2.1	-51.6*	-17.5	-15.1%	-2.7%	i
C1CCc2c(nc3nnnn3c2NCC2CC2)C1	13.8	-18.7	1.3	12.1%	nt	i
CCOc1ccc(Nc2nc(N)c(C(=O)c3ccccc3Cl)s2)cc1	nt	nt	70.3*	nt	nt	nt
CC(=O)Nc1ccc(N(CC(O)Cn2c3ccccc3c3ccccc32)S(=O)(=O)c2ccc(C)cc2)cc1 (stereo not drawn)	-21.3	-54.7*	-13.1	?	?	i
CCC1=C/C(=C/c2sc3ccccc3[n+]2CC)CC(C)(C)C1	5.6	-92.5*	6.1	-42.0%	-33.9%	i
Cc1ccc(S(=O)(=O)N2CCCCC2)cc1NC(=O)Cn1ccsc1=N	-15.3	-11.5	-4.1	0.0%	-16.2%	i
O=S(=O)(Nc1cccc(S(=O)(=O)N2CCCCCC2)c1)c1ccccc1	2.8	-2.0	32.8*	-26.7%	-9.5%	i
COc1ccc([N+](=O)[O-])c(S(=O)(=O)c2ccccc2)n1	-75.6*	-96.4*	-44.8	-51.9%	11.9µM*	nt
Cc1cc(C)cc(NC(=O)CSc2nc(=O)n(CCCN3CCOCC3)c3c2CCCC3)c1	13.7	-52.3*	-9.4	-13.6%	-4.0%	i
COc1ccc(C(=O)C2CCCN(Cc3ccc(NC(C)=O)cc3)C2)cc1OC (stereo not drawn)	-19.5	7.7	-8.0	13.6%	nt	?
CCc1ccc2nc(N3CCN(C)CC3)c(C#N)cc2c1	-67.9*	-20.1	0.8	8.1%	21.3%	i
CC[C@]12c3[nH]c4cc(-c5ccco5)ccc4c3CCN1C(=O)[C@@H](CC(=O)NCc1cccc(C(F)(F)F)c1)C[C@@H]2C(=O)N1CCN(C(=O)C2CC2)CC1	8.6	0.0	0.4	-11.6%	?	?
O=C(CCN1C(=O)COc2ccccc21)NCCN1CCOCC1	8.8	9.9	6.2	36.0%	-23.6%	i
COc1ccc(CN(C)C(=O)c2ccccc2OCc2c(C)noc2C)c(OC)c1	13.4	34.4	-5.4	-20.6%	4.3%	i
O=C1/C(=C/c2ccc(F)cc2)Oc2cc(OC(=O)N3CCOCC3)ccc21	8.2	9.3	4.6	19.6%	-5.4%	i
CCCn1cc(S(=O)(=O)c2ccc(OC)cc2)c(=O)c2cc(OC)ccc21	-8.5	-11.1	-2.6	?	-1.1%	i
O=C(C1CCC(CNc2nc(=S)[nH]c3ccccc23)CC1)N1CCN(c2ccc(F)cc2)CC1 (stereo not drawn)	-11.9	-72.0*	-0.8	-64.6%	?	i
COc1ccc(-c2csc(N(CCCN(C)C)C(=O)c3cc(OC)c(OC)c(OC)c3)n2)cc1	-13.4	-27.4	-11.3	-45.5%	-22.9%	i
COc1ccc(Cl)cc1NC(=O)Nc1c[nH]c(=O)[nH]c1=O	nt	nt	0.4	nt	5.2%	i
SMILES	D3 antag	IL-1B inflam inh	DRD3 agonist	Integrin act MD	ATXN2 expr inh	S2 tox
CC(C)C(=O)N[C@H]1CCC2C3CC=C4C[C@@H](O)CC[C@]4(C)C3CC[C@@]21C (stereo partly drawn)	16.0	61.8	3.3	6.1%	1.2%	i
COc1cc(/C=N\NC(=O)c2sc(N)nc2C)cc(OC)c1OC	41.4	-78.8*	1.9	18.1%	49.3%	i
CN(C)c1ccc(CN2CCC(C(=O)NC(c3ccc(Cl)cc3)c3cnccn3)CC2)cc1 (stereo not drawn)	-29.1	?	-18.2	nt	-5.2%	i
CC(=O)Nc1cc(-c2ccccc2Cl)cn2c(-c3ccc(S(C)(=O)=O)cc3)cnc12	35.3	-50.4*	7.9	nt	-30.4%	i
Cc1cc2nc(-c3cccc(Br)c3)c(CC(C)(C)C)n2c(C)c1Br	7.8	15.1	13.2	nt	-9.9%	?
CCCN(CCC)c1ncnc2c1cnn2-c1ccc(OC)cc1	32.6	-65.4*	33.7*	14.8%	100.4%	i
Cc1ccc(NC(=O)CCCn2nc(C)c3c(C)n(-c4ccccc4)nc3c2=O)cc1C	-6.0	-12.2	0.2	-14.2%	7.0%	i
O=C(NCC(c1cccs1)N1CCOCC1)c1ccccc1NS(=O)(=O)c1ccc(Cl)c([N+](=O)[O-])c1 (stereo not drawn)	11.9	-9.6	7.5	-18.8%	nt	?
CCCC(=O)Nc1c2c(nn1-c1ccc([N+](=O)[O-])cc1)CS(=O)(=O)C2	-12.0	7.6	2.7	-12.8%	nt	i
COc1ccc(-c2csc(N(CCCN(C)C)C(=O)c3ccc(C(C)(C)C)cc3)n2)cc1	-3.0	-80.4*	-7.4	-57.5%	-8.3%	i
O=C(O)c1cc(S(=O)(=O)N(Cc2ccccc2)c2ccc(Cl)cc2)ccc1Cl	-10.8	-27.0	15.9	-14.1%	-6.5%	i
O=C(O)CCCCCNC(=O)CCn1nnc2ccccc2c1=O	-51.6*	-4.6	1.1	13.9%	0.4%	i
COc1ccc(N2C(=O)CC(Sc3nc4ccccc4s3)C2=O)cc1OC (stereo not drawn)	-7.9	46.6	-0.4	-70.4%	nt	31.6µM*
O=C(COc1ccc2c(c1)OCO2)Nc1ccccc1F	17.0	44.9	13.7	6.5%	55.8%	i
Cc1cc(OC(C)C(=O)NC(Cc2c[nH]c3ccc(O)cc23)C(=O)O)c2c(C)cc(=O)oc2c1 (stereo not drawn)	0.0	13.8	13.7	-46.2%	3.0%	i
CCn1nc(C)cc1C(=O)Sc1cccc(Br)c1	-28.8	-101.8*	-7.8	-37.9%	-1.9%	i
Cc1sc(NC(=O)Cc2ccc3c(c2)OCO3)nc1-c1ccc2c(c1)CCN2C(=O)c1ccc(F)cc1	-21.8	-5.7	6.3	-2.6%	-13.0%	?
CN(C)CCn1c(=O)n(Cc2ccccc2)c(=O)c2c3c(sc21)CCCCC3	-22.5	-63.6*	-15.6	-3.4%	-17.1%	i
Cc1cc2c(cc1[N+](=O)[O-])NC(CNC(C)C)CC2 (stereo not drawn)	-83.5*	-7.2	-6.7	-52.6%	-27.1%	i
